Experimental data published in PubChem BioAssay AID624331 (National Center for Advancing Translational Sciences (NCATS), 2012).
Results filed as inconclusive are left out. Where a call stands in place of a potency, no number is given. Calls of active or inactive are those of the source. Calls follow the shape of the dose curve; as a rule, active = well fitted activation curve with a large enough effect; inconclusive = small, poorly fitted or top-dose-only effect; inactive = no such curve, though single readings can be large or run the other way.

Assay: qHTS assay for re-activators of p53 using a Luc reporter: Hit Validation with no p53 Expressed
Settings: p53-null cells, luciferase reporter counter-screen; series mostly up to 46.1 µM
In short: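 Counter-screen of primary hits in a cell line not transfected with p53, in Opti-MEM with 10% FBS; compounds at several concentrations (10 mM stock, 1:5; top 46.1 µM in well), 24 h at 37 deg C, 5% CO2. Luminescence read after 10 min with Amplite reagent.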
With `O=C(NCCC1=CCCCC1)c1ccc(F)c(S(=O)(=O)N2CCOCC2)c1` the Potency was “inactive”. In the case of `Cc1cc(C(=O)NC2CCCCC2)c(C)n1-c1ccc(F)cc1`, the Potency is reported as “inactive”. With `Cc1ccc(C(=O)c2cc([N+](=O)[O-])ccc2N2CCCCC2)cc1C` the Potency was “inactive”. With `Cc1ccc2oc(-c3ccc(C)c(NC(=S)NC(=O)c4cccs4)c3)nc2c1` the Potency was “inactive”. In the case of `CN(C)c1ccc(/C=N/Nc2nncc3ccccc23)cc1`, the Potency is reported as “inactive”. For `O=C(CSc1nc2ccccc2c(=O)[nH]1)c1ccc(O)c(O)c1`, the Potency was “inactive”. With `Cc1ccc2cc(CCNC(=O)c3ccco3)c(=O)[nH]c2c1C` the Potency was “inactive”. In the case of `COCCSc1nnc(NC(=O)CCS(=O)(=O)c2ccccc2)s1`, the Potency is reported as “inactive”. For `Cc1ccc(NC(=O)/C=C/c2ccco2)nc1`, the Potency was “inactive”. In the case of `Cc1ccc(C(=O)OC(C)C(=O)Nc2ccc3c(c2)OCO3)c(O)c1` (stereo not drawn), the Potency is reported as “inactive”. For `COC(=O)c1cn[nH]c1NC(=S)Nc1ccc(C)cc1Cl`, the Potency was “inactive”. With `CCOC(=S)SCC(=O)Nc1nc(-c2ccc(Br)cc2)cs1` the Potency was “inactive”. For `CC(=O)N(C)c1ccc(NC(=O)CCN2C(=O)c3ccccc3C2=O)cc1`, the Potency was “inactive”. In the case of `O=C(CNC(=O)c1cccc(F)c1)N/N=C/c1cc(Br)ccc1OC(=O)/C=C/c1ccco1`, the Potency is reported as “inactive”. With `O=C(CC1NC2CCCCC2NC1=O)Nc1ccc2c(c1)OCO2` (stereo not drawn) the Potency was “inactive”. In the case of `Cc1ccc(NC(=O)c2ccc(OC(=O)C(C)Oc3ccc(Cl)cc3C)cc2)cc1` (stereo not drawn), the Potency is reported as “inactive”. With `CC(OC(=O)c1cnccn1)C(=O)Nc1nc(-c2cccc([N+](=O)[O-])c2)cs1` (stereo not drawn) the Potency was “inactive”. With `O=C(O)C1C2C=CC(C2)C1C(=O)Nc1ccccc1Br` (stereo not drawn) the Potency was “inactive”.
